Test results taken from publication PMC7819943, “Rice protein-binding microarrays: a tool to detect cis-acting elements near promoter regions in rice”.
The full ranking holds about 39,000 sequences; the median of “fluorescence intensity (a.u.)” is about 4,300, and the highest 2% start at about 39,000. Many of the other results were omitted from the sample, so the highest values are more common in it than they were.

The sequences below were run against T1, OsSMF1 (Oryza sativa, UniProt Q6ZLB0 1-436) (assay: protein-binding microarray (RPBM); PBS, 2% BSA, 51.3 ng/ul salmon testes DNA, 50 uM zinc acetate, 200 nM TF, 25 C, 1 h; high values mean tight binding). Settings: protein: recombinant; tags: N-terminal polyhistidine and DsRed monomer fusion (pET32a); chain copies: 2; label: CyDye5-dUTP incorporated in the synthesized complementary strand; 3' TTTTT single-stranded linker to array surface; dsDNA, one strand shown.
T1 sequence: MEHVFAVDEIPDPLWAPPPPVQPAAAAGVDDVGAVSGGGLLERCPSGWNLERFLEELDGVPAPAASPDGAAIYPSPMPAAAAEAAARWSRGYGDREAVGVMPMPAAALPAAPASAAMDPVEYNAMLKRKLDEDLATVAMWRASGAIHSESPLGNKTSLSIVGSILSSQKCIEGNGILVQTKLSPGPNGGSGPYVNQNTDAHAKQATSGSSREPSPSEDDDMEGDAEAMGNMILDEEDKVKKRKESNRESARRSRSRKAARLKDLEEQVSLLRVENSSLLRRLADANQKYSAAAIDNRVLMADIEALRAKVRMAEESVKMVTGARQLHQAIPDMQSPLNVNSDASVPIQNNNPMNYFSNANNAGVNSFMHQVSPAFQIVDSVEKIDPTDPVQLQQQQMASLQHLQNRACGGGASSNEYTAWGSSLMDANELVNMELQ
How it was run: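 Transcription factors were made in E. coli BL21-CodonPlus as N-terminal fusions to a polyhistidine tag and DsRed, then purified on Ni–NTA. After primer extension with Cy5-dUTP and blocking with 2% BSA, a custom Agilent array was exposed for 1 h at 25 °C to 200 nM protein in PBS, 2% BSA, salmon testes DNA and 50 µM zinc acetate. Washed arrays were scanned on an Axon 4000B, and the binding signal is per-feature fluorescence intensity in arbitrary units.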

| Sequence | binding signal |
| --- | --- |
| CACATCGAACGGTCCAAGAACAACCACATCACCAATGTGCCGGAGTCACCTAGTGCAG | 3710 fluorescence intensity (a.u.) |
| CATTTTCCAGGCCAAGCCAGCTCACATCACCAGAGCAACACGGAGTCACCTAGTGCAG | 3720 fluorescence intensity (a.u.) |
| ATAAAGAAGGGAGGCAGCGGGCGAGCTGTAAAGGAGTACACGGAGTCACCTAGTGCAG | 32300 fluorescence intensity (a.u.) |
| ACCAGCCACGTAGGCGCCACGTCAGCTAAAACCGCCTTCACGGAGTCACCTAGTGCAG | 19900 fluorescence intensity (a.u.) |
| CGCTCCGTCAGCCACGTAGACGCTACGTCGGCCAAAACCGCGGAGTCACCTAGTGCAG | 14900 fluorescence intensity (a.u.) |
| AAGTAAATGTAGATAAGGCCGTGTAATAAAGGTTGCTAGTCGGAGTCACCTAGTGCAG | 56800 fluorescence intensity (a.u.) |
| ATAGAGATCACAGTCACACACATATGGCCTGTGCATTTACCGGAGTCACCTAGTGCAG | 3720 fluorescence intensity (a.u.) |
| TCAAATTGTCACATAAGCGTCATGTCAATGCCACGTCAGACGGAGTCACCTAGTGCAG | 27200 fluorescence intensity (a.u.) |
| AATTGGACAATTCATCATAAATTTTGCATGAATGATGACACGGAGTCACCTAGTGCAG | 3750 fluorescence intensity (a.u.) |
| TAGGATGCCACGTCATCTCTCCCTTCCCCTCTCTCTCTCCCGGAGTCACCTAGTGCAG | 27000 fluorescence intensity (a.u.) |
| ACGACGACGACGTCGACGTGTGAACCAGTCAACTGCCACGCGGAGTCACCTAGTGCAG | 8590 fluorescence intensity (a.u.) |
| GGCCTGTCGTACAAGCCGCTTTGCTTGGGCATACAAGCAACGGAGTCACCTAGTGCAG | 65100 fluorescence intensity (a.u.) |
| AAGAGACCTGTTTATTAGCGTCACTGACAGTCGTTGTCACCGGAGTCACCTAGTGCAG | 3660 fluorescence intensity (a.u.) |
| CGCCAGCCACCTCCGGCGCCGTTCGCCAGCCACCACGCGCCGGAGTCACCTAGTGCAG | 37900 fluorescence intensity (a.u.) |
| CCACCAGCCCGGTGGGATCCCGCCACGTCAGCGTGACCCGCGGAGTCACCTAGTGCAG | 22600 fluorescence intensity (a.u.) |
| CAAGCCAAGTCTGAAGAAGAAGAACTAGTCATCGCTTGCCCGGAGTCACCTAGTGCAG | 3820 fluorescence intensity (a.u.) |
| CACTTGGTAATTACTTCTACTATGTCATCCTTATCATAATCGGAGTCACCTAGTGCAG | 3200 fluorescence intensity (a.u.) |
| CCGGACCAAAATGACGTGCCTTAGGCCGGGCCGCCAGCCTCGGAGTCACCTAGTGCAG | 3830 fluorescence intensity (a.u.) |
| GAAATCTGAACAACCAAGTTACTACTGTACTTATGTTAGTCGGAGTCACCTAGTGCAG | 20700 fluorescence intensity (a.u.) |
| TAATTCAGCTTAATAAATTCGTCCAGCTGTTTACTGACTGCGGAGTCACCTAGTGCAG | 52800 fluorescence intensity (a.u.) |
| AAGCTCCCCGGCCAGGCCGCCATCGGCCACGTGAGGTACTCGGAGTCACCTAGTGCAG | 4540 fluorescence intensity (a.u.) |
| GATGTACTCGAGTATCTTCCCCTTCCTAGTTCCTTCCCTTCGGAGTCACCTAGTGCAG | 13900 fluorescence intensity (a.u.) |

| Sequence | binding signal |
| --- | --- |
| TGCATAAGGATAATCCGGTCGTCAGCAAACAATGCATTCACGGAGTCACCTAGTGCAG | 3450 fluorescence intensity (a.u.) |
| TTTTACATGATTGGATGACAAAGCCTATTTCGTTTTGTTGCGGAGTCACCTAGTGCAG | 5400 fluorescence intensity (a.u.) |
| AGCGGACGCGCGGTATGGTCGATGGATGATGACACACGGTCGGAGTCACCTAGTGCAG | 5210 fluorescence intensity (a.u.) |
| ACAAATACTGATACATATACCTATACGTATGCGTCACCGTCGGAGTCACCTAGTGCAG | 8380 fluorescence intensity (a.u.) |
| TTACCCTTAGTCATTTGACCCTATTACATGTGGGACCCACCGGAGTCACCTAGTGCAG | 3900 fluorescence intensity (a.u.) |
| CGTATATGTATATATACATACTTTATACACATATATATACCGGAGTCACCTAGTGCAG | 3360 fluorescence intensity (a.u.) |
| TCATTGGTATCTCAATGACATGTAGGACCTACATGAGTCACGGAGTCACCTAGTGCAG | 8190 fluorescence intensity (a.u.) |
| ATCAAAATGGCAACAAAAGGGAGTCCAAAGTGAAAATTTTCGGAGTCACCTAGTGCAG | 36100 fluorescence intensity (a.u.) |
| GAGAGGAGGAAGACAGAGAGGAGAGATGAGATAGGATCAACGGAGTCACCTAGTGCAG | 46200 fluorescence intensity (a.u.) |
| TGACCTAATACATTCATGCTGACTAGCGTTTACGTGGCAACGGAGTCACCTAGTGCAG | 14100 fluorescence intensity (a.u.) |
| CGAAAATGATCTGACACTTATTCGAAAGCAACGTCACAAGCGGAGTCACCTAGTGCAG | 4300 fluorescence intensity (a.u.) |
| TTAAAACTCAATTAATCACACGTTATTACCACCTCGTTTTCGGAGTCACCTAGTGCAG | 3210 fluorescence intensity (a.u.) |
| ATAGTTGTGATTAGATTGTGACGTACACAATGAGTATGCACGGAGTCACCTAGTGCAG | 5250 fluorescence intensity (a.u.) |
| ACATGATTTGTGCTCCATGACCTCTTTCTTCTATTATCTACGGAGTCACCTAGTGCAG | 7980 fluorescence intensity (a.u.) |
| CGCGCTGTCTGCACCGCCGCCGCCGCCGCCGGCGGAACCCCGGAGTCACCTAGTGCAG | 25200 fluorescence intensity (a.u.) |
| CCGGCGGCAGTGGCCCGGCGGCGCCGCCACCTTCCGTGCCCGGAGTCACCTAGTGCAG | 43700 fluorescence intensity (a.u.) |
| CAGGAATTGAACTATTAAGATCCATTATGTTGCTCTAAAACGGAGTCACCTAGTGCAG | 3310 fluorescence intensity (a.u.) |
| TAAAGTAGTTTTACACGTAAATCAGATGCTGACGTCAGCGCGGAGTCACCTAGTGCAG | 48600 fluorescence intensity (a.u.) |
| CTCCTCCATTGCCAGTTGCTACTCATCCTCATCCTCTCCACGGAGTCACCTAGTGCAG | 22600 fluorescence intensity (a.u.) |
| CGAGAGCGAACGGCCGTCTGCCACGTCACTTTCGCCACCCCGGAGTCACCTAGTGCAG | 41900 fluorescence intensity (a.u.) |
| GCATGTTTTGAGTTTGAAAGTTTTAAATTTTGAGTTGAAACGGAGTCACCTAGTGCAG | 50200 fluorescence intensity (a.u.) |
